Measurements reported in publication PMC5540273 (PLoS ONE, 2017).
Values joined by “and” are separate entries in the source; they are usually repeats but may differ in a detail not shown here. Identical values can stand only once. Like-named read-outs stand apart in the source and are kept apart here.

Tests used:
[1] = tested on: T1, PIP5K2C; conditions: concentration: 1 μM, replicates: in singlicate, n = 1
T1 construct: gene PIP4K2C

[2] = tested on: T2, PKAC-alpha; conditions: concentration: 1 μM, replicates: in singlicate, n = 1
T2 construct: gene PRKACA

[3] = tested on: T3, PKAC-beta; conditions: concentration: 1 μM, replicates: in singlicate, n = 1
T3 construct: gene PRKACB

[4] = tested on: PKMYT1; conditions: concentration: 1 μM, replicates: in singlicate; n = 1
[5] = tested on: PKN1; conditions: concentration: 1 μM, replicates: in singlicate, n = 1
[6] = tested on: PKN2; conditions: concentration: 1 μM, replicates: in singlicate, n = 1
[7] = tested on: PLK1; conditions: concentration: 1 μM, replicates: in singlicate, n = 1
[8] = tested on: PLK2; conditions: concentration: 1 μM, replicates: in singlicate, n = 1
[9] = tested on: PLK3; conditions: concentration: 1 μM, replicates: in singlicate, n = 1
[10] = tested on: PLK4; conditions: concentration: 1 μM, replicates: in singlicate, n = 1
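Also: KINOMEscan kinase panel screen.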

Compound	%Inh [1] [%]	%Inh [2] [%]	%Inh [3] [%]	%Inh [4] [%]	%Inh [5] [%]	%Inh [6] [%]	%Inh [7] [%]	%Inh [8] [%]	%Inh [9] [%]	%Inh [10] [%]	%Inh ([1]; 1 µM)	%Inh ([2]; 1 µM)	%Inh ([3]; 1 µM)	%Inh ([5]; 1 µM)	%Inh ([6]; 1 µM)	%Inh ([7]; 1 µM)	%Inh ([8]; 1 µM)	%Inh ([9]; 1 µM)	%Inh ([10]; 1 µM)
CCC(CC)(CC)n1cnc2c(N)ncnc21 [SKF-97620]	0	11	14	2	0	0	45	32	21	7	–	–	–	–	–	–	–	–	–
Nc1nc(-c2ccc3c(N)n[nH]c3c2)cc(N2CCC[C@@H](C(=O)Nc3ccccc3)C2)n1.O=C(O)C(F)(F)F.O=C(O)C(F)(F)F [GSK2288359]	31	14	22	0	17	0	3	0	3	16	–	–	–	–	–	–	–	–	–
O=C(c1ccc(-c2cc(-c3c[nH]nc3-c3ccccn3)ccn2)cc1)N1CCCC1 [GW792479]	97	0	22	0	0	0	0	0	12	0	–	–	–	–	–	–	–	–	–
CC(=O)Nc1n[nH]c2ncc(-c3ccccc3)cc12 [SB-548492]	0	0	14	0	0	29	1	27	25	8	–	–	–	–	–	–	–	–	–
CS(=O)(=O)CCNCc1nc(-c2ccc3ncnc(Nc4ccc(OCc5cccc(F)c5)c(Cl)c4)c3c2)cs1.Cl [GW583340]	24	0	0	0	0	0	0	0	0	3	–	–	–	–	–	–	–	–	–
CSc1ccc(NC2=C(c3ccccc3Cl)C(=O)NC2=O)cc1 [SB-342411]	0	74	0	25	36	0	8	0	0	13	–	–	–	–	–	–	–	–	–
Fc1cccc(COc2ccc(Nc3ncnc4cc[nH]c34)cc2Cl)c1	5	25	1	10	0	0	23	23	23	27	–	–	–	–	–	–	–	–	–
OCCOCCn1ccc2ncnc(Nc3ccc(Oc4cccc(Cl)c4)c(Cl)c3)c21	30	0	0	0	13	0	0	0	0	0	–	–	–	–	–	–	–	–	–
COc1ccc(-c2nc3n(c2-c2ccncc2)CCC3)cc1 [SKF-104493]	–	–	–	0	–	–	–	–	–	–	0% and 9%	5% and 0%	7% and 0%	7% and 0%	23% and 0%	22% and 0%	11% and 0%	1% and 0%	0% and 15%
CCn1c(-c2ccncc2)nc2cnccc21 [SB-735216]	0	0	3	6	2	20	28	37	16	0	–	–	–	–	–	–	–	–	–
O=C(Nc1n[nH]c2nc(-c3ccco3)c(Br)cc12)c1ccc(CN2CCCC2)cc1.O=C(O)[C@H](O)[C@@H](O)C(=O)O [SB-742352]	0	0	0	0	0	21	0	0	0	3	–	–	–	–	–	–	–	–	–
CC(C)(C)c1ccc(-n2cnc3c(N)ncnc32)cc1 [SKF-97263]	27	4	2	3	39	11	7	0	0	0	–	–	–	–	–	–	–	–	–
Cl.c1ccc(Cn2ccc3cc(Nc4ncnc5ccccc45)ccc32)cc1 [GW275568]	25	18	0	0	26	0	4	0	0	5	–	–	–	–	–	–	–	–	–
Clc1ccc(-c2cc(-c3c[nH]nc3-c3ccccn3)ccn2)cc1 [GW681251]	39	0	0	7	0	0	0	0	0	4	–	–	–	–	–	–	–	–	–
Cc1cccc(-c2nc(Nc3ccc4[nH]nnc4c3)c3ccccc3n2)n1 [GW867587]	0	0	0	0	0	0	0	0	0	0	–	–	–	–	–	–	–	–	–
Nc1n[nH]c2nnc(-c3ccccc3)cc12 [SB-517389]	7	0	0	0	7	0	0	35	33	9	–	–	–	–	–	–	–	–	–
FC(F)(F)c1ccc(-c2cc(-c3c[nH]nc3-c3ccccn3)ccn2)cc1 [GW599550]	59	10	6	0	0	0	0	0	0	10	–	–	–	–	–	–	–	–	–

Compound	%Inh [1] [%]	%Inh [2] [%]	%Inh [3] [%]	%Inh [4] [%]	%Inh [5] [%]	%Inh [6] [%]	%Inh [7] [%]	%Inh [8] [%]	%Inh [9] [%]	%Inh [10] [%]	%Inh ([1]; 1 µM)	%Inh ([2]; 1 µM)	%Inh ([3]; 1 µM)	%Inh ([5]; 1 µM)	%Inh ([6]; 1 µM)	%Inh ([7]; 1 µM)	%Inh ([8]; 1 µM)	%Inh ([9]; 1 µM)	%Inh ([10]; 1 µM)
CCc1nc(-c2cccc(C)c2)c(-c2ccnc(NC(=O)c3ccccc3)c2)s1	99.1	0	0	0	13	0	0	5	9	17	–	–	–	–	–	–	–	–	–
Nc1nc(-c2ccc3c(N)n[nH]c3c2)cc(N2CCCCC2)n1 [GSK2228768]	0	56	0	13	18	0	0	0	0	0	–	–	–	–	–	–	–	–	–
Fc1cccc(COc2ccc(Nc3ncnc4sc(-c5ccc[nH]5)cc34)cc2Cl)c1 [GW707818]	25	0	0	0	32	1	0	7	19	0	–	–	–	–	–	–	–	–	–
COc1cc2ncnc(Nc3ccc(OCc4ccccc4Br)c(Cl)c3)c2cc1OC.Cl [GI261590]	41	0	0	3	100	0	3	0	0	0	–	–	–	–	–	–	–	–	–
CSc1nn2c(=O)cc(N3CCOCC3)nc2n1Cc1cccc(Cl)c1Cl [GSK2347225]	7	24	12	0	5	0	55	0	5	13	–	–	–	–	–	–	–	–	–
COc1cc2c(Nc3cccc(NC(=O)c4ccccc4)c3)ncnc2cc1OCCCN1CCOCC1 [GSK223810]	0	100	0	7	8	0	0	3	0	17	–	–	–	–	–	–	–	–	–
Oc1ccc2ncnc(Nc3ccc(OCc4ccccc4)cc3)c2c1 [GI262866]	40	0	0	5	1	0	0	0	0	0	–	–	–	–	–	–	–	–	–
CC(C)(C)OC(=O)NC1CCCN(c2cc(-c3ccc4c(N)n[nH]c4c3)nc(N)n2)C1 (stereo not drawn) [GSK2286096]	0	0	0	0	0	0	16	0	0	10	–	–	–	–	–	–	–	–	–
Cl.O=S(=O)(c1cccc(F)c1)c1ccc(Nc2ncnc3cc(Br)sc23)cc1Cl [GSK306886]	60	0	0	26	19	0	0	0	0	26	–	–	–	–	–	–	–	–	–
c1ccc(-c2ccc3c(-c4ccnc(Nc5ccc6c(c5)OCCO6)n4)cnn3n2)cc1 [GW818941]	36	0	28	3	65	0	9	0	0	0	–	–	–	–	–	–	–	–	–
COC(=O)c1cccc(NC(=O)NCCNc2ccnc(Nc3ccc(F)cc3)n2)c1 [GSK1379883]	22	3	0	10	3	0	4	0	0	0	–	–	–	–	–	–	–	–	–
Cn1cc(-c2ccc3c(c2)CCN3C(=O)Cc2cccc(C(F)(F)F)c2)c2c(N)ncnc21 [GSK2606414]	0	4	6	5	37	0	0	0	0	15	–	–	–	–	–	–	–	–	–
COC(=O)c1c(-c2ccccc2)c2cc(Cl)ccc2c(=O)n1Cc1ccc(S(C)(=O)=O)cc1	0	5	0	1	0	0	0	6	9	26	–	–	–	–	–	–	–	–	–
Cl.Cn1ccc(-c2cccc(Nc3ccnc4cc(-c5nccs5)ccc34)c2)n1 [GW525701]	50	0	0	0	0	0	0	0	0	5	–	–	–	–	–	–	–	–	–
Cl.Fc1ccccc1COc1ccc(Nc2ncnc3ccc(-c4nnc(C(F)(F)F)o4)cc23)cc1Cl [GW424170]	7	0	0	0	0	0	0	0	0	0	–	–	–	–	–	–	–	–	–
FC(F)(F)c1ccc(-c2nn3ncccc3c2-c2ccnc(Nc3cccc(C(F)(F)F)c3)n2)cc1 [GW828205]	3	0	24	15	0	0	0	0	18	0	–	–	–	–	–	–	–	–	–
